High-throughput results: PubChem, National Center for Advancing Translational Sciences (NCATS)
Only some compounds are listed: those with a hit (about 7.9% of all), similar ones and a draw of the others.
SW480 rerep – induces DNA re-replication in SW480 colon adenocarcinoma cells | SW480 DNA re-replication, Hoechst DNA content imaging, 48 h | Potency, µM (highest dose often 46.1 µM), for the others: at the top dose re-replication activation, usual class: activators | 1.8% of 340,000 active | AID 624297; further: % of control where 0% means no effect; nearly all actives have a fitted effect of over 55% in size
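250 cells/well; 23 nL cpd via pin tool; 48 hr, 37 C, 5% CO2; Hoechst 40 min; imager read of total nuclear intensity, ex 405/em 500-530 nm.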
MCF10A rerep – inducers of DNA re-replication in MCF 10A breast cells. MCF 10A DNA re-replication, Hoechst nuclear intensity, 48 h. Potency, µM (highest dose often 46.1 µM), without a hit: at the top dose activity, positive = re-replication, most hits filed as activators. 2.9% of 350,000 active. AID 624296; further: % of control where 0% means no effect; nearly all actives have a fitted effect of over 50% in size
KB-3-1 cytotox – KB-3-1 parental cell cytotoxicity | 1.4% of 400,000 active | Potency, µM (titrated, usually from 46.1 µM), hits mostly cytotoxic | KB-3-1 viability, CellTiter-Glo ATP luminescence, 72 h | AID 1347075; further: on the % scale 0 is the no-effect control and ±100 the full control effect; nearly all actives have a fitted effect of over 60% in size
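Cytotoxicity measured as CellTiter-Glo luminescence after 72 h at 37 C. Compound titrations were pinned onto drug-naive KB-3-1 parental adenocarcinoma cells grown in DMEM with 10% FBS, and normalized data fitted to concentration-response curves.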
KB-V1 cytotox – KB-V1 MDR subline cytotoxicity; KB-V1 MDR cells viability, CellTiter-Glo, 72 h; 3.4% of 400,000 active; Potency, µM (titrated, usually from 46.1 µM), actives largely listed as cytotoxic; AID 1347076; further: on the % scale 0 is the no-effect control and ±100 the full control effect; nearly all actives have a fitted effect of over 60% in size
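Drug-selected KB-V1 cells, grown in DMEM lacking phenol red with 10% FBS, receive compound titrations; after three days at 37 degrees C, surviving cell ATP is quantified by CellTiter-Glo luminescence and responses normalized and curve-fitted.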
HT1080-NT tox – kills 2HG-producing HT-1080-NT fibrosarcoma cells | HT-1080-NT fibrosarcoma viability, CellTiter-Glo ATP luminescence, 48 h | Potency, µM (doses to about 46.1 µM), for inactives: at the top dose activity, negative = less viability, usual class: cytotoxic | 1.6% of 360,000 active | AID 686970;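 further: NT is the 2HG producing partner of a matched IDH1 knockdown line; 0% = DMSO-treated cells and -100% = media-only wells without cells; nearly all actives have a fitted effect of over 55% in size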
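750 cells/well, RPMI + 5% FBS; 2 h settle, compound pin-transfer, 48 h at 37 degrees C. CellTiter-Glo 10 min RT, luminescence. Normalized to DMSO and media-only wells.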
HT1080 IDH1KD tx – kills HT-1080 cells with IDH1 knockdown; HT-1080 IDH1 knockdown viability, ATP luminescence, 48 h; Potency, µM (titrated, usually from 46.1 µM), for inactives: at the top dose activity, negative = toxicity, hits mostly cytotoxic; 2% of 360,000 active;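 further: 0% = DMSO wells and -100% = cell-free medium wells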
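Assay cells: HT-1080 with IDH1 knockdown, 750 per well, RPMI/5% FBS. Exposure: 48 h at 37 °C following 2 h pre-incubation. Read: CellTiter-Glo luminescence; fitted concentration-response, curve class assigned.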
The depositor's hits bear a star. The call rests on the fitted dose curve; in most records, active means well fitted curve in the direction sought with a large enough effect; inconclusive means small, poorly fitted or top-dose-only effect, or another doubt; inactive means no such curve, though single readings can be large; an effect the other way counts as inactive or inconclusive. Potency means the concentration at half of the fitted maximal effect.

COC(=O)c1ccc(COc2ccc(/C=C(\C#N)c3nc4ccccc4[nH]3)cc2OC)o1 was read as SW480 rerep 5%, MCF10A rerep inconclusive, KB-3-1 cytotox inactive, KB-V1 cytotox inconclusive, HT1080-NT tox 0% and HT1080 IDH1KD tx 3%.
For CCN1C(=O)CC(C(=O)Nc2ccc(F)cc2)SC1=Nc1cccc(OC)c1 (stereo not given) the results were SW480 rerep 3%, MCF10A rerep 21%, KB-3-1 cytotox inconclusive, KB-V1 cytotox 18µM*, HT1080-NT tox -7% and HT1080 IDH1KD tx -8%.
For OCC1(CCOc2ccccc2)CCN(C2Cc3ccccc3C2)CC1 the results were SW480 rerep 0%, MCF10A rerep 18µM*, KB-3-1 cytotox inactive, KB-V1 cytotox inactive, HT1080-NT tox -7% and HT1080 IDH1KD tx -8%.
For COc1ccc(CNC(=O)Cn2c(=O)n(CC(=O)N3CCCCC3)c(=O)c3sccc32)cc1 the results were SW480 rerep inconclusive, MCF10A rerep -3%, KB-3-1 cytotox inactive, KB-V1 cytotox inactive, HT1080-NT tox -8% and HT1080 IDH1KD tx -1%.
Nn1c(SCC(=O)Nc2ccc3c(c2)OCO3)nnc1-c1ccccc1 was read as SW480 rerep -1%, MCF10A rerep 2%, KB-3-1 cytotox inactive, KB-V1 cytotox inconclusive, HT1080-NT tox -2% and HT1080 IDH1KD tx 0%.
Screening CCc1cccc(C)c1NC(=S)NCC1CCN(c2ccc(OC)cc2)C1 (stereo not given) returned SW480 rerep inconclusive, MCF10A rerep 24%, KB-3-1 cytotox inactive, KB-V1 cytotox inactive, HT1080-NT tox inconclusive and HT1080 IDH1KD tx inconclusive.
Cc1ccc(Cl)cc1N1CCN(C(=O)COc2ccc3c(c2)CCC3)CC1 was read as SW480 rerep 20%, MCF10A rerep 13µM*, KB-3-1 cytotox inconclusive, KB-V1 cytotox inactive, HT1080-NT tox inconclusive and HT1080 IDH1KD tx inconclusive.
For CSc1nc(C)c2c(n1)N(c1ccc(F)cc1)CC2 the results were SW480 rerep -6%, MCF10A rerep 13%, KB-3-1 cytotox inactive, KB-V1 cytotox inactive, HT1080-NT tox 12% and HT1080 IDH1KD tx 4%.
COc1ccc(CNC(=O)CN(Cc2ccccc2F)C(=O)c2csnn2)cc1 was read as SW480 rerep 8%, MCF10A rerep 4%, KB-3-1 cytotox inactive, KB-V1 cytotox inactive, HT1080-NT tox -12% and HT1080 IDH1KD tx -4%.
For CN(C)S(=O)(=O)c1cccc(NC(=O)CCSc2ccc(Cl)cc2)c1 the results were SW480 rerep -7%, MCF10A rerep 6%, KB-3-1 cytotox inconclusive, KB-V1 cytotox 12µM*, HT1080-NT tox 7% and HT1080 IDH1KD tx 5%.
For CCCn1nc(NC(=O)c2ccncc2)c2cc3ccccc3nc21 the results were SW480 rerep 1%, MCF10A rerep 5%, KB-3-1 cytotox inactive, KB-V1 cytotox inactive, HT1080-NT tox -1% and HT1080 IDH1KD tx -10%.
Screening CCOC(=O)c1c(C)[nH]c(-c2csc(N)n2)c1C returned SW480 rerep inconclusive, MCF10A rerep 16µM*, KB-3-1 cytotox inconclusive, KB-V1 cytotox inactive, HT1080-NT tox 6.5µM* and HT1080 IDH1KD tx 4.6µM*.
For COc1ccc(CCC(=O)N2CCN(c3ccc([N+](=O)[O-])cc3)CC2)cc1OC the results were SW480 rerep inconclusive, MCF10A rerep 4%, KB-3-1 cytotox inconclusive, KB-V1 cytotox inconclusive, HT1080-NT tox 0% and HT1080 IDH1KD tx -9%.
`Cc1ccc(-c2cc3ncc(C(=O)c4cc(Cl)c(C)cc4O)cn3n2)cc1` gave KB-3-1 cytotox inactive and KB-V1 cytotox inactive.
For CN1N=C2c3ccccc3CCC2C1c1ccc(Cl)cc1 (stereo not given) the results were SW480 rerep inconclusive, MCF10A rerep 6%, KB-3-1 cytotox inactive, KB-V1 cytotox inactive, HT1080-NT tox 11% and HT1080 IDH1KD tx -5%.
Screening Cc1nc2cc(N3CCCCC3)c(NC(=O)c3ccncc3)cc2c(=O)n1Cc1ccccc1 returned SW480 rerep inconclusive, MCF10A rerep 2%, KB-3-1 cytotox inactive, KB-V1 cytotox inactive, HT1080-NT tox 3.7µM* and HT1080 IDH1KD tx 5.2µM*.
Screening CC(C)CCN(CCC(C)C)CC(O)Cn1c2ccccc2c(=O)c2ccccc21 (stereo not given) returned SW480 rerep inconclusive, MCF10A rerep 3.3µM*, KB-3-1 cytotox inactive, KB-V1 cytotox inconclusive, HT1080-NT tox 0% and HT1080 IDH1KD tx 4%.
Cc1nc(SCC(=O)NCc2ccco2)[nH]c(=O)c1C was read as SW480 rerep inconclusive, MCF10A rerep 23µM*, KB-3-1 cytotox inactive, KB-V1 cytotox inconclusive, HT1080-NT tox inconclusive and HT1080 IDH1KD tx -20%.
Screening Cc1ccc(CNC(=O)C2(C)CCN2C(=O)Cc2ccc(C(C)(C)C)cc2)cc1 (stereo not given) returned KB-3-1 cytotox inactive, KB-V1 cytotox inactive, HT1080-NT tox inconclusive and HT1080 IDH1KD tx inconclusive.
`CCCn1c(O)c(N=NC(=O)c2ccco2)c2ccccc21` gave SW480 rerep 4%, MCF10A rerep 14%, KB-3-1 cytotox inconclusive, KB-V1 cytotox 2.6µM*, HT1080-NT tox 20% and HT1080 IDH1KD tx 15%.
`COc1ccc(CCNC(=O)C2CCN(C(=O)c3ccc(C(C)(C)C)cc3)CC2)cc1` gave SW480 rerep inconclusive, MCF10A rerep 5%, KB-3-1 cytotox inactive, KB-V1 cytotox inconclusive, HT1080-NT tox -8% and HT1080 IDH1KD tx 1%.
Screening COc1ccc(-n2c(=O)c3c4c(sc3n(CC(=O)NCc3ccco3)c2=O)CCC4)c(OC)c1 returned SW480 rerep 0%, MCF10A rerep 11%, KB-3-1 cytotox inactive, KB-V1 cytotox 16µM*, HT1080-NT tox 1% and HT1080 IDH1KD tx 8%.
Screening COc1ccc(C(=O)N2CCCc3ccccc32)cc1OC returned SW480 rerep -9%, MCF10A rerep 9%, KB-3-1 cytotox inactive, KB-V1 cytotox inactive, HT1080-NT tox 17% and HT1080 IDH1KD tx 8%.
`CC(C)CCN(C(=O)c1cc(=O)[nH]c2ccccc12)c1c(N)n(Cc2ccccc2)c(=O)[nH]c1=O` gave SW480 rerep 0%, MCF10A rerep -8%, KB-3-1 cytotox inactive, KB-V1 cytotox inactive, HT1080-NT tox -2% and HT1080 IDH1KD tx 0%.
